The values that follow come from PubChem BioAssay.

Assay [1] can be described thus: E. coli DRC41 culture turbidity changes, primary screen, E. coli filamentation inducer project, strain DRC41, OD650, 48 h (AID 1152).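 Further: E. coli MC1000 strain DRC41 lacking acrAB efflux pump and sulA.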 The settings on record: E. coli DRC41 (acrAB sulA), higher = more signal, called active from +8 up or from −8 down.
Assay [2] can be described thus: small-molecule binders of probe aLefty1, primary screen, biochemical, small-molecule microarray, 635/667 nm fluorescence (AID 1153).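 Further: score merges spot fluorescence with signal-to-noise ratio from the scanned slide images.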 The note with it: higher = more signal.
Assay [3] can be described thus: PSAC antagonists in infected red cells, primary screen, cell-based, P. falciparum Indochina, OD700, 1 h (AID 1154). The settings on record: P. falciparum Indochina infected RBC osmotic lysis, higher = more signal, called active from +8 up or from −8 down.
A short description of assay [4]: PSAC antagonists in infected red cells, primary screen, cell-based, P. falciparum Indochina, OD700, 2 h (AID 1155).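 Further: lysis reports solute entry through the parasite surface anion channel PSAC; channel blockers reduce lysis of infected cells.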 The note with it: P. falciparum Indochina infected erythrocytes, osmotic lysis OD700; higher = more signal, called active from +8 up or from −8 down.
Assay [5] can be described thus: osmotic lysis modulators in infected erythrocytes, primary screen, PSAC antagonist project, cell-based, P. falciparum Indochina, OD700, 3 h (AID 1156). The settings on record: higher = more signal, called active from +8 up or from −8 down.
Assay [6] can be described thus: PSAC antagonists in infected red cells, primary screen, cell-based, P. falciparum Indochina, OD700, 18 h (AID 1157). The settings on record: P. falciparum Indochina infected erythrocytes, osmotic lysis OD700, 18 h; higher = more signal, called active from +8 up or from −8 down.
A short description of assay [7]: modulators of S6 phosphorylation in cells, primary screen, cell-based, A549, cytoblot, luminescence, serum-stimulated (AID 1158).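 Further: serum-stimulated A549 lung adenocarcinoma cells; signal is phosphorylated S6 detected by cytoblot immunostaining with HRP secondary.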 The settings on record: A549 phospho-S6 cytoblot, 5 h, higher = more signal.
Assay [8] addresses NADPH oxidase 2 (Homo sapiens) (UniProt P04839). Description: NOX2-dependent H2O2 signal modulators, primary screen, NOX inhibitor project, cell-based, HEK293-NOX2, PMA-stimulated, Amplex Red fluorescence (AID 1159). Further: test concentration not given here. The note with it: 45 min, higher = more signal, called active from +8 up or from −8 down.
For assay [9], the target named is NADPH oxidase 4 (Homo sapiens) (UniProt Q9NPH5). Nature of the assay: NOX4-dependent H2O2 signal modulators, primary screen, NOX inhibitor project, cell-based, HEK293-NOX4, tetracycline-induced, Amplex Red fluorescence (AID 1160). The settings on record: 45 min, higher = more signal, called active from +8 up or from −8 down.
Assay [10] has as its target NADPH oxidase 5 (Homo sapiens) (UniProt Q96PH1). Nature of the assay: NOX5-dependent H2O2 signal modulators, primary screen, NOX inhibitor project, cell-based, HEK293-NOX5, Amplex Red fluorescence (AID 1161). The settings on record: HEK293-NOX5, ionomycin, 45 min, higher = more signal.

The structures appear in SMILES notation. Calls of active or inactive are those of the source.

Chain of NADPH oxidase 2 (Homo sapiens) (P04839 whole entry, looked up): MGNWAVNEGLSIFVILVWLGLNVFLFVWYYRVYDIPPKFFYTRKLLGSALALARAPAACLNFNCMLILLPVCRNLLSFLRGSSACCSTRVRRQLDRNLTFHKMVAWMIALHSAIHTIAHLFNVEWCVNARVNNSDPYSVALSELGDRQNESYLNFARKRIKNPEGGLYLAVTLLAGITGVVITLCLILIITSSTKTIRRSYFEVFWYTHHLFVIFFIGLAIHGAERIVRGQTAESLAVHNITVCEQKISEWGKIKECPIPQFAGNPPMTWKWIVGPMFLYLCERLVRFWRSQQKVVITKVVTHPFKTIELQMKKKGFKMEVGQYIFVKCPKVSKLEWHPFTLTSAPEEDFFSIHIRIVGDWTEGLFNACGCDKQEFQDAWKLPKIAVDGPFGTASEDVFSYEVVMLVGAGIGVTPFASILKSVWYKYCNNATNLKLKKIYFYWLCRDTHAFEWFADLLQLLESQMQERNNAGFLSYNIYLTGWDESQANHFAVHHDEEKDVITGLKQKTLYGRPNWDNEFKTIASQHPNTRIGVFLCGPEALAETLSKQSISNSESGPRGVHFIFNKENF
Chain of NADPH oxidase 4 (Homo sapiens) (Q9NPH5 whole entry, looked up): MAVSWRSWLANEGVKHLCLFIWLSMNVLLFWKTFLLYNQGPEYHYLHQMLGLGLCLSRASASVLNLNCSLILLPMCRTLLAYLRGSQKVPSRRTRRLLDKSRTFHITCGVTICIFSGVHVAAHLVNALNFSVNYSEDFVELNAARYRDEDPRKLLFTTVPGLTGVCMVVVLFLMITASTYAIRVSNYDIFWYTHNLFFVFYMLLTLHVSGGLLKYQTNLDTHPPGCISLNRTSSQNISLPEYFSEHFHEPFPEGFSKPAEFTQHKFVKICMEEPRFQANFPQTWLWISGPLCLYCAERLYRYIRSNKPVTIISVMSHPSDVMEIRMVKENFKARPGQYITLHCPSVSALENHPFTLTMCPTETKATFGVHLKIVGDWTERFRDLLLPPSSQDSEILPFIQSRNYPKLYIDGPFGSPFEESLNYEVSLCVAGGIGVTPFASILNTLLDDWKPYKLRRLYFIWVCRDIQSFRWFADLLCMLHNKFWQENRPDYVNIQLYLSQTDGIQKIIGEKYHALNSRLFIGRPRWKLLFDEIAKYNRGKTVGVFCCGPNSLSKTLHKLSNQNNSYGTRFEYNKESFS
Chain of NADPH oxidase 5 (Homo sapiens) (Q96PH1 whole entry, looked up): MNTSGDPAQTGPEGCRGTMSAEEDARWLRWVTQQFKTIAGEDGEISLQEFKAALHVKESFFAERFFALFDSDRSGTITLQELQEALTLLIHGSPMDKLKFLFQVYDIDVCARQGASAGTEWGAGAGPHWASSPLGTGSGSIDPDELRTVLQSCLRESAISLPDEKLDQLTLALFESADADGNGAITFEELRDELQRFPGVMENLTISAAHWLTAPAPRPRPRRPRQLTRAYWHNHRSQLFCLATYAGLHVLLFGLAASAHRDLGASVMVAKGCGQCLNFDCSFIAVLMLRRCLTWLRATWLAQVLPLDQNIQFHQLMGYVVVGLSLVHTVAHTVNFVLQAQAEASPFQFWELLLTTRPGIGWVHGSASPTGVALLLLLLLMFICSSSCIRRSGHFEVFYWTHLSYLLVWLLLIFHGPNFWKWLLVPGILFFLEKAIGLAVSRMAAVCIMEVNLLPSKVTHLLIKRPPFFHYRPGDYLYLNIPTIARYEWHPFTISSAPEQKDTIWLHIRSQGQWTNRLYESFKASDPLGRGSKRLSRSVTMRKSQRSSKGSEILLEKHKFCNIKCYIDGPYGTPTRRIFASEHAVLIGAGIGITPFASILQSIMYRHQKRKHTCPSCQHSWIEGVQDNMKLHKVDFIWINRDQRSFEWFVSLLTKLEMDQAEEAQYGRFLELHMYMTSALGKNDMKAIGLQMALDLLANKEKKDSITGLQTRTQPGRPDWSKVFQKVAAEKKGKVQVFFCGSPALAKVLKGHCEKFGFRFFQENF

Turning to `C=CCN(C(=O)C1N(c2ccc(CCO)cc2)C(=O)C2C(C(=O)O)C3C=CC21O3)C(C)(C)C` (stereo not given), the z-score is 2.75 (inactive) in assay [1]; 0.0302 (inactive) in assay [3]; -1.14 (inactive) in assay [4]; -1.43 (inactive) in assay [5]; -1.91 (inactive) in assay [6]; 0.434 in [7]. In addition, the z-score in [8] is 1.9 (inactive); in assay [9], -1.46 (inactive); in assay [10], 0.845. The composite z-score in [2] was 0.0445.

`Cc1ccc([C@@H]2CC=C(C(=O)O)[C@H](c3ccccc3)N2S(=O)(=O)c2ccc(C)cc2)cc1`: the z-score in assay [1] is -1.17 (inactive); in assay [3] it was 1.83 (inactive); in assay [4] it was 0.929 (inactive); in assay [5] it was 0.692 (inactive); in [6], 0.708 (inactive); in assay [7] it was -0.256. The z-score is 0.489 (inactive) in [8], -1.2 (inactive) in assay [9] and -0.96 in assay [10]. The composite z-score in assay [2] turned out to be 1.

With `C=CCC1=C[C@H]2[C@H]([C@@H]3C=C[C@]2(CC=C)C(=O)[C@]32CO2)[C@@]2(CO2)C1=O`, the z-score was 2.45 (inactive) in assay [1]; 0.348 (inactive) in assay [3]; -0.877 (inactive) in [4]; 1.16 (inactive) in assay [5]; -1.87 (inactive) in assay [6]; 0.76 in assay [7]. Further, the z-score in assay [8] was -0.0349 (inactive); in [9], 0.0495 (inactive); in assay [10] it was -0.972. Besides, the composite z-score in assay [2] came out at 0.736.

Turning to `COCCOC(=O)N1C(=O)[C@@]2(c3ccccc31)[C@H](C(=O)N1CCc3cc(OC)c(OC)cc3C1)[C@H]1C(=O)O[C@H](c3ccccc3)[C@H](c3ccccc3)N1[C@@H]2c1ccccc1OCCO`, the z-score was 2.1 (inactive) in assay [1]; 8.34 (active) in assay [3]; 1.35 (inactive) in [4]; 1.38 (inactive) in assay [5]; 0.123 (inactive) in assay [6]; 2.25 in [7]. Moreover, the values for the z-score in assay [8], in assay [9] and in assay [10] were 2.12 (inactive), 1.46 (inactive) and 0.00739, respectively. For the same molecule, the composite z-score in assay [2] is 0.391.

As to `C=C(CCCC)/C(=C/C[C@@H](OC(=O)c1ccncc1)c1ccc(CO)o1)c1cnc2ccccc2c1`, the z-score in [1] was 0.583 (inactive); in [3] it was 7.06 (inactive); in [4] it was 0.843 (inactive); in assay [5], 1.17 (inactive); in [6], 0.0867 (inactive); in assay [7] it was -0.349. For the same molecule, the z-score was 0.194 (inactive) in assay [8], -0.546 (inactive) in assay [9] and -0.634 in [10]. The molecule further showed a composite z-score in assay [2] of 0.569.

For `CCCC=C(CCC)[C@@H](NC(=O)c1ccccc1)c1ccccc1`, the z-score in [1] was -0.845 (inactive); in assay [3], 1.37 (inactive); in assay [4], 0.894 (inactive); in assay [5], 0.131 (inactive); in [6], 0.812 (inactive); in assay [7], 0.316. Besides, the z-score in assay [8] is -0.523 (inactive); in [9], 0.304 (inactive); in assay [10], 0.895. In [2], this molecule showed a composite z-score of 0.221.

Turning to `COCCOC(=O)N1C(=O)[C@@]2(c3cc(C#CCNC(N)=O)ccc31)[C@H](c1ccccc1OCCO)N1[C@H](c3ccccc3)[C@H](c3ccccc3)OC(=O)[C@H]1[C@@H]2C(=O)NC[C@H](O)c1ccccc1`, the z-score in [1] was 0.369 (inactive); in [3], 2.18 (inactive); in [4], 0.758 (inactive); in [5] it was 0.299 (inactive); in assay [6] it was 0.751 (inactive); in assay [7], -0.209. Further, the z-score in assay [8] was 1.02 (inactive); in assay [9] it was 1.17 (inactive); in assay [10], 0.219. This molecule also returned a composite z-score in assay [2] of 0.346.

Regarding `C=CC[C@]1(C(=O)O)N=C(c2ccc(OCCCO)cc2)O[C@H]1c1ccccc1N=[N+]=[N-]`, the z-score in assay [1] is 1.76 (inactive); in assay [3], 32.9 (active); in [4], 29.4 (active); in [5] it was 3.38 (inactive); in [6] it was 9.45 (active); in assay [7], 0.883. Also, the z-score is -1.53 (inactive) in [8], 0.823 (inactive) in assay [9] and -0.199 in [10]. The composite z-score in [2] came to 0.0299.

With `C=CCN1C(=O)[C@@]2(O[C@@H](CCn3cc([C@H](O)c4ccccc4)nn3)[C@H]([Si](C)(C)c3ccc(OC)cc3)[C@H]2C)c2cc(N3CCOC3=O)ccc21`, the z-score was 1.77 (inactive) in assay [1]; 6.55 (inactive) in assay [3]; 0.569 (inactive) in [4]; -0.0434 (inactive) in [5]; -0.233 (inactive) in [6]; 1.67 in assay [7]. In addition, the z-score in [8] was -0.379 (inactive); in assay [9], 1.18 (inactive); in [10] it was -1.67. Also, the composite z-score in [2] is -0.139.

On to `CC(C)(C)OC(=O)CC[C@]1(C(=O)NCCN2CCOCC2)N=C(c2ccc(OCCCO)cc2)O[C@H]1c1ccccc1CN=[N+]=[N-]`, for which the z-score in [1] is 1.66 (inactive); in assay [3], 9.62 (active); in [4], 0.121 (inactive); in [5], 0.434 (inactive); in [6] it was -1.81 (inactive); in assay [7] it was 1.04. The z-score in assay [8] is 1.06 (inactive); in [9] it was 0.755 (inactive); in [10] it was 0.699. This molecule also had a composite z-score in [2] of -0.0162.

Take `C[C@@H]1C=CCC(=O)OC[C@H]2O[C@@H](C=C[C@@H]2O)[C@H](C)C=CCC(=O)OC[C@H]2O[C@H]1C=C[C@@H]2O`: the z-score was -1.91 (inactive) in [1]; 0.43 (inactive) in [3]; 0.278 (inactive) in assay [4]; -1.65 (inactive) in assay [5]; -0.725 (inactive) in assay [6]; 2.22 in [7]. The z-score was -1.01 (inactive) in [8], 0.418 (inactive) in [9] and 0.0421 in assay [10]. For the same molecule, in assay [2], the composite z-score amounted to 0.596.
